NPC1 prom act = NPC1 promoter activation; Huh7 NPC1 promoter luciferase reporter, 24 h; Potency, µM (doses to about 9.22 µM), hits mostly activators; actives 2.4% (n = 320,000); further: nearly all actives have a fitted effect of over 60% in size
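Stable NPC1-promoter luciferase Huh7 line; cpd (DMSO) 24 h, 37 °C, 5% CO2; Amplite luciferase reagent 10 min RT; luminescence readout. qHTS format.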
ELG1 genotox = genotoxicity induction in ELG1-luciferase HEK293T cells; AID 504466; actives 1.3% (n = 330,000); HEK293T ELG1-luciferase reporter, luminescence, 16 h; Potency, µM (highest dose often 46 µM), most hits filed as activators; further: nearly all actives have a fitted effect of over 60% in size
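Cells (2,000/well) expressing the ELG1-luciferase fusion are dosed by pin tool and kept 16 hr at 37 °C, 5% CO2. Signal comes from ONE-Glo luciferase reagent after 30 min at room temperature.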
Rab9 prom act = activators of Rab9 promoter. Huh7 Rab9 promoter-luciferase reporter, luminescence, 24 h. Potency, µM (series often up to 9.22 µM), usual class: activators. actives 2.8% (n = 320,000); further: nearly all actives have a fitted effect of over 60% in size
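Huh7 cells stably carrying a Rab9 promoter-luciferase reporter, 1500 cells per well in OP-MEM I with 10% FBS, treated with compound 24 hours at 37C. Luciferase activity read by luminescence after 10 minutes with Amplite reagent.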
SMN2 splice up = SMN2 splice variant enhancement | HEK293 SMN2-luciferase splicing reporter, luminescence, 30-36 h | Potency, µM (series often up to 46.1 µM), actives largely listed as activators | actives 2.8% (n = 210,000) | AID 1458; further: nearly all actives have a fitted effect of over 55% in size
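HEK293 cells carry an SMN2 minigene-luciferase reporter in which exon 7 inclusion puts luciferase in frame. Cells were seeded at 2000 cells/well, attached for 10-12 hours, then exposed to compounds for 30-36 hours at 37C before ONE-Glo luminescence.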
FLuc counter = firefly luciferase modulation, counter-screen for miR-21 project; purified FLuc, Km substrates, luminescence inhibition; AID 588342; Potency, µM (highest dose often 57.5 µM), hits mostly inhibitors; actives 6.9% (n = 360,000); further: nearly all actives have a fitted effect of over 55% in size
Target sequence (P08659 whole entry, looked up): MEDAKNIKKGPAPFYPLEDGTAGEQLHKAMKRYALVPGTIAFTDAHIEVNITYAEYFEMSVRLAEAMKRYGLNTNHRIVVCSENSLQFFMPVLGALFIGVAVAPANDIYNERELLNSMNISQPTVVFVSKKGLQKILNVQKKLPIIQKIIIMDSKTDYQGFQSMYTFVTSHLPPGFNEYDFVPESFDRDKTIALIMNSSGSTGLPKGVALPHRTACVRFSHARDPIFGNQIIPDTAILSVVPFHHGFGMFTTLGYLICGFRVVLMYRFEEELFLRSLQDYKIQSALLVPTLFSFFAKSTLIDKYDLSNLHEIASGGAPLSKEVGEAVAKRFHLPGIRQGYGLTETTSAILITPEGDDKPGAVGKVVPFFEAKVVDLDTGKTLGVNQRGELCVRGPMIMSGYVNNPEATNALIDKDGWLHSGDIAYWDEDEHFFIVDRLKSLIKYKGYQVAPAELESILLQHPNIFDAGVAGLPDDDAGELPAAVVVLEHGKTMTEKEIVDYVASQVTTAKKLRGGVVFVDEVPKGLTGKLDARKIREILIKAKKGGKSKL
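Purified P. pyralis luciferase (10nM final) with 10uM D-luciferin and 10uM ATP (Km levels) in 50mM Tris acetate pH 7.5, 10mM Mg acetate, 0.01% Tween-20, 0.05% BSA; qHTS 6-point titration, ~60 µM downward; luminescence read.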
Each line names hits and unclear results; the compound was inactive in the other large screens. Sampled rows, rich in hits. Any-hit rate of the full collection: about 7.4%. The call rests on the fitted dose curve; in most records, active means well fitted curve in the direction sought with a large enough effect; inconclusive means small, poorly fitted or top-dose-only effect, or another doubt; inactive means no such curve, though single readings can be large; an effect the other way counts as inactive or inconclusive.

CS/C(N)=N/N=C/c1c(O)ccc2ccccc12	ELG1 genotox inconclusive, Rab9 prom act inconclusive, FLuc counter 3µM (no result: SMN2 splice up)
COCCN(C(=O)CSc1nnc(-c2ccc(C)c(C)c2)o1)c1c(N)n(CC(C)C)c(=O)[nH]c1=O	FLuc counter inconclusive (no result: SMN2 splice up)
CC(=O)Nc1ccc(N=Cc2c(O)c(C(=O)Nc3ccccc3)cc3ccccc23)cc1	FLuc counter 0.675µM
COc1cc(Cl)ccc1OCc1cc(C(=O)N2CCCC(OC)C2)no1 (stereo not drawn)	NPC1 prom act 2µM, ELG1 genotox 5.8µM, Rab9 prom act 1.78µM, FLuc counter 5.36µM (no result: SMN2 splice up)
CCc1nnc(NC(=O)c2oc3cc(C)c(C)cc3c2C)s1	SMN2 splice up inconclusive
Cc1cnc(CNC(=O)c2ccc(OC3CCN(C(=O)C4CC4)CC3)cc2)cn1	none (no result: SMN2 splice up)
Cc1ccc(CCNC(=O)c2cccc(N3CCCC3=O)c2)cc1	FLuc counter inconclusive (no result: SMN2 splice up)
COc1ccc(C(=O)c2coc3ccc(O)cc23)cc1	NPC1 prom act inconclusive, ELG1 genotox inconclusive, SMN2 splice up inconclusive, FLuc counter 1.5µM
Cc1ccc2ccc3cc(C(=O)Nc4ccc(C)c(F)c4)nc3c2[nH]1	none (no result: NPC1 prom act, ELG1 genotox, Rab9 prom act, SMN2 splice up)
O=C(NCCc1ccccc1)c1cccc(N2CCCC2=O)c1	NPC1 prom act 0.501µM, ELG1 genotox inconclusive, Rab9 prom act 0.316µM, FLuc counter 2.13µM (no result: SMN2 splice up)
O=S(=O)(Nc1cccc(-c2ccc(N3CCCC3)nn2)c1)c1ccc(F)c(C(F)(F)F)c1	FLuc counter 19µM (no result: NPC1 prom act, ELG1 genotox, Rab9 prom act, SMN2 splice up)
COc1cccc(OCc2cc(/C=N/Nc3ccc(C(=O)O)cc3)ccc2OC)c1	ELG1 genotox 4.61µM, Rab9 prom act inconclusive, FLuc counter 6.75µM (no result: SMN2 splice up)
O=C(Nc1ccccc1)ON=C1CCCC1	ELG1 genotox inconclusive, Rab9 prom act inconclusive, SMN2 splice up 20µM, FLuc counter 24µM
CCOC(=O)c1c(C)c(-c2ccccc2)n(CC(=O)Nc2cccc(C)c2C)c1C	none (no result: NPC1 prom act, ELG1 genotox, Rab9 prom act)
Cc1ccc(C(=O)NC2CCCC2)s1	ELG1 genotox inconclusive (no result: SMN2 splice up)
COc1cccc(NC(=O)c2cnc(SCC(=O)N3CCOCC3)n(C)c2=O)c1	none (no result: NPC1 prom act, ELG1 genotox, Rab9 prom act, SMN2 splice up)
O=C(CCc1cnccn1)NC1CCCc2c1cnn2-c1ccc(F)cc1F (stereo not drawn)	none (no result: SMN2 splice up)
Cc1noc(NS(=O)(=O)c2ccc(N/C=C\C(=O)c3ccc4c(c3)OCO4)cc2)c1C	FLuc counter 9.5µM
Cc1ccc2oc(=O)n(CCCOc3ccccc3)c2c1	NPC1 prom act inconclusive, ELG1 genotox inconclusive, Rab9 prom act inconclusive, FLuc counter 24µM
Cc1nc(COC(=O)c2cc(O)c3ccccc3c2O)cs1	FLuc counter 5.4µM
O=C(CCN1C(=O)[C@@H]2Cc3ccccc3CN2C1=O)NCc1ccccc1Cl	none (no result: SMN2 splice up)
O=C(NCc1cccc(F)c1)c1cccc(NC(=O)c2nsc3ccccc23)c1	FLuc counter 8.49µM (no result: NPC1 prom act, ELG1 genotox, Rab9 prom act, SMN2 splice up)
COCCN(C(=O)CSc1n[nH]c(-c2ccc(OC)cc2)n1)c1c(N)n(Cc2ccccc2)c(=O)[nH]c1=O	FLuc counter inconclusive (no result: SMN2 splice up)
C=CCCN(Cc1ccccc1)S(=O)(=O)c1cc(Br)ccc1Br	none (no result: SMN2 splice up)
CCOc1ccc(-c2nc(C#N)c(NC3CC3)o2)cc1	Rab9 prom act inconclusive, FLuc counter 15µM
CCc1ccc(CNC(=O)c2ccc3nc(SCc4ccc(F)cc4)n(C)c3c2)cc1	none (no result: NPC1 prom act, ELG1 genotox, Rab9 prom act)
CC(Sc1cccc[n+]1[O-])C(=O)Nc1ccc(Oc2ccccc2)cc1 (stereo not drawn)	none
O=C(c1ccccc1-c1nc(-c2ccc(Cl)cc2)no1)N1CCCC1	NPC1 prom act inconclusive, ELG1 genotox inconclusive, Rab9 prom act 3.16µM, FLuc counter 19µM
CCc1cc2c(SCC(=O)Nc3ccc(NC(C)=O)cc3)ncnc2s1	none (no result: SMN2 splice up)
CC1(C)Cc2c(sc3nc(SCC(=O)O)nc(N)c23)CO1	none (no result: SMN2 splice up)
O=C(Nc1ccc(OC(=O)c2cccs2)cc1)c1ccco1	ELG1 genotox inconclusive, FLuc counter 2.7µM
Cc1cc(NC(=O)C2CC2)n(-c2nc3ccccc3s2)n1	FLuc counter 15µM
Cc1ccc(-c2nn(-c3ccccc3)cc2C(=O)NCC2CCCO2)cc1 (stereo not drawn)	FLuc counter 13µM (no result: SMN2 splice up)
Cc1ccn(-c2ccc(NC(=O)c3cccs3)cc2)n1	NPC1 prom act 0.71µM, ELG1 genotox inconclusive, Rab9 prom act 0.63µM, FLuc counter 3µM (no result: SMN2 splice up)
Cc1nnc(NC(=O)C(=O)c2cc(C)n(-c3ccc(C)c(C)c3)c2C)s1	none (no result: NPC1 prom act, ELG1 genotox, Rab9 prom act, SMN2 splice up)
COc1ccccc1-c1cc(C(=O)NCc2ccccc2)no1	FLuc counter 24µM
O=C(NN1C(=O)/C(=C/C=C/c2ccco2)SC1=S)c1ccccc1O	FLuc counter 19µM (no result: SMN2 splice up)

Assay outcomes (PubChem)
